Data on 47 compounds can be found in PubChem BioAssay.

The target of test [1] is Tumor necrosis factor receptor superfamily member 10B (Homo sapiens) (UniProt O14763). Briefly: viability loss of caspase-8 NB7 cells with TRAIL – with/without TRAIL, luminescence panel, confirmation (AID 651596). Particulars: NB7 neuroblastoma + caspase-8, TRAIL sensitization, NB7 Caspase-8, with TRAIL, mean of runs, at 10 µM, stronger effect = higher value.
Experiment in test [2]: as above
Particulars: NB7 neuroblastoma + caspase-8, without TRAIL, NB7 Caspase-8, without TRAIL, mean of runs, at 10 µM.

Tumor necrosis factor receptor superfamily member 10B (Homo sapiens), sequence (O14763 whole entry, looked up): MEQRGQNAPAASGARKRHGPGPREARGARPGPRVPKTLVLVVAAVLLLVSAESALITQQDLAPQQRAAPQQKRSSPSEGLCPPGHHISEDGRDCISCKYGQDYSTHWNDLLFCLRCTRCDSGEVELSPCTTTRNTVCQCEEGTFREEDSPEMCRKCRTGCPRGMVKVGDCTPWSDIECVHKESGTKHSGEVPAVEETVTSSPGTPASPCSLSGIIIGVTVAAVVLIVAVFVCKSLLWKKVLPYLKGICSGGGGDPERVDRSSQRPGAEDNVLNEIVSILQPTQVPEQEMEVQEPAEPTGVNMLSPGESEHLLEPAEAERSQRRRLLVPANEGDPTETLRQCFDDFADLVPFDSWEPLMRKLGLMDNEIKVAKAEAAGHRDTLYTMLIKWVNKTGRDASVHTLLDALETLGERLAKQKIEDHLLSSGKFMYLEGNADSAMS

For the compound `CCOC(=O)c1cccc(N2C(N)=NC(N)=NC2(C)C)c1`, the results for the activity in test [1] and in test [2] were 52.6% and 69.5%, respectively.
In the same order, the values of `Cc1ccc(NC(=O)c2ccc3nsnc3c2)c(Cl)c1` are 60.6% and 58.2%.
The like results for `COC(=O)c1ccc(N/C=C/C(=O)c2ccccc2)cc1` were, in that order, 61.3% and 80.2%.
In the same order, the values of `CC(C)[C@@H](CO)NC(=O)c1ccc2c3n(nc2c1)-c1ccccc1CO3` are 71.1% and 71.6%.
Take `CC(C)c1onc(C(=O)N2CCN(C(c3ccccc3)c3ccccc3)CC2)c1[N+](=O)[O-]`: the results for the activity in test [1] and in test [2] were 98.1% and 93.9%, respectively.
Turning to `COc1ccc(/C(N)=N/OC(=O)c2ccc3c(c2)OCO3)cc1OC`, the activity in test [1] came to 94.2%; in test [2], 95.1%.
In the same order, the values of `Nc1nc(CCl)nc(N(c2ccccc2)c2ccccc2)n1` are 99.3% and 98.7%.
Take `Cc1cc(O)c(C(=O)/C=C/c2ccc(Cl)cc2)c(=O)o1`: the activity in test [1] is 83.4%; in test [2], 79.5%.
The like results for `CCOc1ccc(/C=C2\CCc3ccccc3C2=O)cc1` were, in that order, 83.2% and 79.2%.
The like results for `Cc1ccc(C2=Nc3ccccc3N=C(C(Cl)Cl)C2)cc1` were, in that order, 7.3% and 6.45%.
The like results for `O=c1oc2c(O)cccc2cc1-c1nc2ccccc2[nH]1` were, in that order, 72% and 68.8%.
For the compound `Cc1nc2cc(NC(=O)Nc3nccs3)ccc2n1C`, the figures for the activity in test [1] and in test [2] were 63.5% and 60.8%, respectively.
In the same order, the values of `COC(=O)c1ccc(-c2nc3ccccc3[nH]2)cc1` are 80.7% and 84.4%.
The like results for `COc1ccc(N(C(=O)CCl)C(C(=O)NCCc2ccccc2)c2cccs2)cc1Cl` (centres undefined) were, in that order, 98.3% and 99.1%.
Regarding `Cc1cccc(NC(=O)c2ccc3c(c2)OCCO3)c1`, the activity came out at 85% in test [1] and 83.5% in test [2].
For `CCOc1ccc(N2C(N)=NC(N)=NC2(C)C)cc1`, the activity in test [1] turned out to be 67.3%; in test [2] it was 82.9%.
With `CNC[C@H](CC1CCCCC1)NC[C@H](Cc1ccccc1)NCCC12CC3CC(CC(C3)C1)C2`, the activity in test [1] was determined as 98.5%; in test [2], 99.4%.
The like results for `O=C(Nc1nnc(SCC(=O)N2CCOCC2)s1)c1ccccc1Cl` were, in that order, 72.6% and 78.2%.
In the same order, the values of `CCN1CCN(Cc2ccc(NC(=O)c3cc(NC(=O)C(=O)c4c[nH]c5ccccc45)cc(OC)c3)cc2C(F)(F)F)CC1` are 82.2% and 77.7%.
The like results for `C=CCn1c2ccccc2c(=O)c2cc(C#CC3(O)CCCCC3)ccc21` were, in that order, 83.7% and 79.7%.
In the case of `CCOc1cc(NC2CS(=O)(=O)CC2O)c(OCC)cc1NC(=O)c1ccccc1` (centres undefined), the activity in test [1] is -26.1%; in test [2], -33.2%.
Regarding `Cc1ccc(OCC(=O)Nc2ccccc2C(N)=O)cc1`, the values for the activity in test [1] and in test [2] were 66.8% and 68.1%, respectively.
For `COc1ccc(C(=O)Nc2ccccc2C(=O)N/N=C/c2ccncc2)cc1OC`, the values for the activity in test [1] and in test [2] were 97.7% and 96.3%, respectively.
`COc1ccccc1-c1cc2nc(-c3ccccc3)cc(N3CCN(C(=O)c4ccoc4)CC3)n2n1`: the activity in test [1] came to 78.4%; in test [2], 62.7%.
In the same order, the values of `COc1ccc(C(=O)/C=C2\C(=O)Nc3ccc(Br)cc32)cc1` are 49.3% and 77.4%.
In the same order, the values of `O=[N+]([O-])c1cc(S(=O)(=O)N2CCCCCC2)ccc1F` are 83.9% and 72.6%.
As to `Cc1ccccc1-n1nnnc1Sc1nnnn1-c1ccccc1`, the activity in test [1] was determined as 46.1%; in test [2], 91.3%.
The like results for `CCN1CCN(Cc2ccc(NC(=O)c3cc(NC(=O)c4cnnc5ccccc45)cc(OC)c3)cc2C(F)(F)F)CC1` were, in that order, 55.2% and 93.9%.
The like results for `O=c1c2sc(-c3ccccc3)cc2nc2n1CCC2` were, in that order, 46.9% and 50%.
The like results for `COc1ccc(-c2cn3cc(C)ccc3n2)cc1OC` were, in that order, 74.7% and 77%.
As for `O=C(N/N=C1\CCc2ccccc21)c1ccccc1O`, the activity in test [1] turned out to be 53.7%; in test [2] it was 62.4%.
In the same order, the values of `c1ccc(-c2ccc(-c3nc(-c4ccccn4)no3)cc2)cc1` are 94% and 93.2%.
In the same order, the values of `O=C(CSc1nc2ccccc2c(=O)[nH]1)Nc1ccc([N+](=O)[O-])cc1` are 35.1% and 31.3%.
The like results for `c1ccc(-n2nnc3c(N4CCOCC4)ncnc32)cc1` were, in that order, 74.7% and 74.7%.
`NC1=NC[C@H](CC2CCCCC2)N1CCc1cc(C(F)(F)F)cc(C(F)(F)F)c1`: the activity was 40.9% in test [1] and 80% in test [2].
In the same order, the values of `Cc1cc(C(=O)CSc2nnc(N)s2)c(C)n1Cc1cccs1` are 72.5% and 77.5%.
With `O=C(CCl)Nc1cccc(Oc2ccccc2)c1`, the activity in test [1] and in test [2] was 97.7% in each case.
`CCCCCc1cc(=O)oc2c(C(CCN3CCCC3)c3cc(OC)c(OC)c(OC)c3)c(OC)cc(OC)c12` (centres undefined): the activity in test [1] was found to be 28.4%; in test [2], 69.4%.
On to `O=C(Nc1ccc2nc3ccccc3nc2c1)c1ccccc1`, for which the activity worked out at 47% in test [1] and 32.9% in test [2].
In the same order, the values of `CCC[C@H](CN[C@@H](CNC)[C@H](C)CC)NCCc1cc(C(F)(F)F)cc(C(F)(F)F)c1` are 65.7% and 96.1%.
In the same order, the values of `O=C(NC(=S)Nc1nc2ccccc2s1)c1cccs1` are 83.1% and 75.6%.
The like results for `CC(C)(C)NCCC(O)c1cc(C(F)(F)F)nc2c(C(F)(F)F)cccc12` (centres undefined) were, in that order, 97.5% and 96.7%.
As to `C/C(=N\NC(=O)COc1ccc(C(C)(C)C)cc1)c1cc2ccccc2o1`, the activity in test [1] was found to be 89.2%; in test [2], 84.2%.
The like results for `CCCc1c(C(=O)N/N=C/C=C/c2ccccc2)nnn1-c1nonc1N` were, in that order, 47.5% and 50.4%.
`O=c1c2c(-c3ccccc3)csc2nc2c3ccccc3c(NCCN3CCOCC3)nn12`: the activity was determined as 89.5% in test [1] and 90.1% in test [2].
The like results for `COc1cc(SC)ccc1C(=O)Nc1nccs1` were, in that order, 83.3% and 84.3%.
In the same order, the values of `CN1/C(=C\C(=O)C[n+]2ccc(C(=O)c3ccccc3)cc2)C(C)(C)c2ccccc21` are 15.8% and 27.4%.
